In the library only some 8% were active in any assay of this set; here they are far more common.
TSHR antag – Antagonists of the Thyroid Stimulating Hormone Receptor: HTS campaign. activity change, negative = inhibition, % at 11.5 µM. actives 0.2% (n = 330,000). AID 504810, 2011. Thyrotropin receptor (Homo sapiens), P16473. TSHR-expressing cells, TSH-stimulated cAMP HTRF, 2 h; stronger effect = lower value;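 active = activity change below a set negative limit, meaning inhibition stronger than a set level, cut at about -70% in these data; inconclusive = activity change between two set negative limits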
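Cell-based HTRF cAMP assay; TSHR cells + compound, TSH EC80 (4nM final), 2 h, 37 deg C. Lysis with anti-cAMP cryptate and cAMP-d2, 30 min RT, read 665/620 nm.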
ELG1 DNA repair – qHTS screen for small molecules that inhibit ELG1-dependent DNA repair in human embryonic kidney (HEK293T) cells expressing luciferase-tagged ELG1; HEK293T ELG1-luciferase reporter, luminescence, 16 h; DNA damage induced by 5-fluorouridine; Potency, µM (series often up to 46.1 µM), inactives show at the top dose activity change, negative = inhibition, hits mostly inhibitors; actives 2.3% (n = 330,000); note: potency is the fitted concentration of half-maximal effect; nearly all actives have a fitted effect of over 55% in size
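Cells (2,000 per well) received 5-fluorouridine plus test compound or DMSO and were incubated 16 hr at 37 °C, 5% CO2. Luciferase activity was read by luminescence 30 min after ONE-Glo addition; signal suppression marked inhibition of damage-induced ELG1 function.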
Gal4-VP16 FLuc – VP16 counterscreen qHTS for inhibitors of ROR gamma transcriptional activity. Drosophila S2 Gal4-VP16 UAS-luciferase, luminescence, 20 h. Potency, µM (series often up to 53.6 µM), inactives show at the highest dose activity, negative = inhibition, usual class: inhibitors. actives 3.5% (n = 310,000). AID 2546, 2010;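 note: Gal4-VP16 expression switched on by copper sulfate through the metallothionein promoter; potency is the fitted concentration of half-maximal effect; nearly all actives have a fitted effect of over 50% in size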
RORgamma inh – qHTS for inhibitors of ROR gamma transcriptional activity; Drosophila S2 Gal4-RORgamma UAS-luciferase reporter, 20 h; Nuclear receptor ROR-gamma (Mus musculus), P51450; Potency, µM (doses to about 53.6 µM), for inactives: top-dose activity change, negative = inhibition, usual class: inhibitors; actives 5.4% (n = 310,000); AID 2551, 2010; note: potency is the fitted concentration of half-maximal effect; nearly all actives have a fitted effect of over 60% in size
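Luciferase reporter read in Schneider cells carrying Gal4-RORγ (mouse) and UAS-Photinus luciferase; cells given compound 1 h before 700 uM copper sulfate induction, then incubated 20 h at ambient temperature.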
FBPA coupling cs – qHTS Assay for Inhibitors of Fructose-1,6-bisphosphate Aldolase from Giardia Lamblia: Coupling assay counterscreen | activity change, negative = inhibition, % at 58.2 µM, hits read low | AID 2472, 2010 | actives 0.67% (n = 290,000) | coupling enzyme system counterscreen, AmpLite Red fluorescence; in the data active = activity change below about -30%
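Coupling enzymes only (glyceraldehyde-3-phosphate) + compound, at 57.5 uM final, 10 min RT; add substrate/coupling/AmpLite Red mix, 20 min RT; fluorescence ex 525/em 598 nm. Actives flag coupling-system interference.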
An asterisk follows results filed as active; u = inconclusive; x = no result shown. Unless noted, calls come from the whole dose curve; as a rule, active = well fitted curve in the direction sought with a large enough effect; inconclusive = small, poorly fitted or top-dose-only effect, or another doubt; inactive = no such curve, though single readings can be large; an effect the other way counts as inactive or inconclusive. % is set by controls: 0 for no effect and ±100 for the full control effect.

SMILES	TSHR antag	ELG1 DNA repair	Gal4-VP16 FLuc	RORgamma inh	FBPA coupling cs
CC(C)(C)n1ncc2c(=O)n(CC(=O)NCc3ccccc3)cnc21	10	u	u	10µM*	2
Cn1c(=O)c2c(nc(NCCc3ccccc3)n2Cc2ccc(F)cc2)n(C)c1=O	-19	12µM*	22µM*	u	-12
COCCn1c(N2CCN(c3ccc(OC)cc3)CC2)nc2c1c(=O)n(C)c(=O)n2C	13	18µM*	7%	-1%	0
O=C(CSCc1cc(=O)n2nc(C3CC3)sc2n1)Nc1ccccc1Cl	2	5%	-2%	-16%	x
O=C(NCCc1ccccc1)c1cccc2c1C(=O)N(C1CCCCC1)C2	-5	u	-10%	10%	x
Cc1ccc(SCC(=O)OCC(=O)NC(C)c2ccc(F)cc2)cc1 (stereo not given)	6	5%	x	x	x
Cc1ccc2cc(CN(Cc3ccco3)C(=O)NC3CCCCC3)c(=O)[nH]c2c1C	1	7.3µM*	8%	u	6
COC(=O)N/N=C/c1sc(N2CCCCC2)nc1-c1cccs1	24	-21%	0.79µM*	10µM*	-21
O=c1c2ccccc2oc2cc(OCc3ccc(F)cc3)cc(O)c12	2	-1%	5%	8%	2
COc1ccccc1NC(=S)N/N=C/c1ccc(O)cc1	7	u	7.1µM*	4µM*	1
O=C(/C=C/c1ccccc1Cl)c1ccc(O)cc1	-5	u	u	10µM*	-1
CC(=O)c1c(C)[nH]c(C(=O)OCC(=O)NCCc2ccc(F)cc2)c1C	-4	21µM*	-3%	11%	4
COc1ccc(OC2C(=O)N(c3ccc(C)c(C)c3)C2c2ccc(OC)c(OC)c2)cc1 (stereo not given)	6	u	0%	-23%	-11
CSc1nc(O)c(N=Nc2ccc(F)cc2F)c(=O)[nH]1	-2	u	10µM*	u	-3
S=c1[nH]nc(C2CCCCC2)n1/N=C/c1ccccc1	-6	14%	u	8.9µM*	0
Cc1cc(NC(=O)CSc2nnc(-c3ccc(O)cc3)o2)no1	4	u	-15%	-5%	-1
FC(F)(F)c1cnc(NNC(=S)Nc2cccnc2)c(Cl)c1	0	u	u	13µM*	-2
CSCC[C@H](NC(=O)OC(C)(C)C)C(=O)NCC1CCC(C(=O)N[C@@H](Cc2ccccc2)C(=O)O)CC1 (stereo not given in full)	-2	-5%	11%	1%	3
CC(C)Nc1ncnc2c1cnn2-c1ccccc1	-12	u	14µM*	u	-5
c1ccc(CCn2c(SCc3ccccc3)nnc2-c2ccncc2)cc1	-19	u	u	u	1
Cc1nnnn1/C(=C\c1ccccc1)C(=O)OCC(=O)NC1CCCCC1	10	u	x	x	x
CCn1cc(/C=N\NC(=O)c2ccc(Cl)cc2)cn1	-3	0%	-8%	11µM*	0
CC(=O)N1CCOc2ccc(S(=O)(=O)NCC3CCC(C(=O)Nc4ccc(C)cn4)CC3)cc21 (stereo not given)	-18	5.2µM*	u	10%	x
Cn1nccc1C(=O)Nc1ccc(OC(=O)c2ccnn2C)cc1	-9	23µM*	-12%	37%	-1
COc1ccc(CCC(=O)Nc2ccc(Cl)c(S(=O)(=O)N3CCCC3)c2)cc1	-23	4.6µM*	u	20%	0
CCN1CNC(=S)N(c2cccc(C)c2)C1	-2	14%	2%	u	2
COc1ccc(/C=C/C(=O)CC(O)(c2ccccc2)C(F)(F)F)cc1 (stereo not given)	-19	-21%	u	14µM*	-3
CCc1cc2c(N3CCCCC3)ncnc2s1	-10	u	35µM*	u	-1

Source: PubChem BioAssay
